Results: PubChem BioAssay (NCATS)
“And” between values parts separate entries of the source, which are not always exact repeats. Equal entries are not always repeated. Records with an inconclusive call do not appear. The source holds several records for some structures; these can differ, active in one and inactive in another. The source made the active and inactive calls. Unless noted, calls come from the whole dose curve; as a rule, active = well fitted curve in the direction sought with a large enough effect; inconclusive = small, poorly fitted or top-dose-only effect, or another doubt; inactive = no such curve, though single readings can be large; an effect the other way counts as inactive or inconclusive.

Tests used:
[1] = biological target: Cytochrome P450 1A2 (Homo sapiens) (UniProt P05177); test: p450-cyp1a2 (AID 410; calls by dose curve; note: potency is the fitted concentration of half-maximal effect)
Sequence of Cytochrome P450 1A2 (Homo sapiens) (P05177 whole entry, looked up): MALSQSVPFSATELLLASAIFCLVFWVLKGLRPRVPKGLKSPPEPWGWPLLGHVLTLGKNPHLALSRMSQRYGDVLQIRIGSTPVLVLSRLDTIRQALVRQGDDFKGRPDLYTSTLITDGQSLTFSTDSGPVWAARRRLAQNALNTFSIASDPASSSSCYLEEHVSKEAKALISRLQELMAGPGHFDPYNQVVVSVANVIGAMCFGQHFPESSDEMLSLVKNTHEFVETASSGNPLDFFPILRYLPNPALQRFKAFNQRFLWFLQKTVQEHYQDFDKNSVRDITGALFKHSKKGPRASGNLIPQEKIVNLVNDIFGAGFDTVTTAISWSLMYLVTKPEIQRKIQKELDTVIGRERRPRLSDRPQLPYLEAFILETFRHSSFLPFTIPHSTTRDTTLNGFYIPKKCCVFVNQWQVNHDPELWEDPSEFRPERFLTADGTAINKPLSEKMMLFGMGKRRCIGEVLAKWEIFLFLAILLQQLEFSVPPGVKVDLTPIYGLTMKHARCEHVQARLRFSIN
Outline: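 Luminescent demethylation readout: Luciferin-ME (100uM, equal to Km) turned over by 20nM CYP1A2 for 60 min at room temperature after NADPH regeneration addition, following 10 min compound preincubation. Normalization used 57 uM furafylline as full inhibition.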

[2] = biological target: Glucocorticoid receptor (Homo sapiens) (UniProt P04150); test: GR-GFP Redistribution (AID 450;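 active = compounds whose dose series gives a full or clear partial fitted curve of increased nuclear translocation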; note: potency is the fitted concentration of half-maximal effect); details: U2OS GR-GFP nuclear translocation, laser cytometry, 2 h
Sequence of Glucocorticoid receptor (Homo sapiens) (P04150 whole entry, looked up, the tested form may be a part): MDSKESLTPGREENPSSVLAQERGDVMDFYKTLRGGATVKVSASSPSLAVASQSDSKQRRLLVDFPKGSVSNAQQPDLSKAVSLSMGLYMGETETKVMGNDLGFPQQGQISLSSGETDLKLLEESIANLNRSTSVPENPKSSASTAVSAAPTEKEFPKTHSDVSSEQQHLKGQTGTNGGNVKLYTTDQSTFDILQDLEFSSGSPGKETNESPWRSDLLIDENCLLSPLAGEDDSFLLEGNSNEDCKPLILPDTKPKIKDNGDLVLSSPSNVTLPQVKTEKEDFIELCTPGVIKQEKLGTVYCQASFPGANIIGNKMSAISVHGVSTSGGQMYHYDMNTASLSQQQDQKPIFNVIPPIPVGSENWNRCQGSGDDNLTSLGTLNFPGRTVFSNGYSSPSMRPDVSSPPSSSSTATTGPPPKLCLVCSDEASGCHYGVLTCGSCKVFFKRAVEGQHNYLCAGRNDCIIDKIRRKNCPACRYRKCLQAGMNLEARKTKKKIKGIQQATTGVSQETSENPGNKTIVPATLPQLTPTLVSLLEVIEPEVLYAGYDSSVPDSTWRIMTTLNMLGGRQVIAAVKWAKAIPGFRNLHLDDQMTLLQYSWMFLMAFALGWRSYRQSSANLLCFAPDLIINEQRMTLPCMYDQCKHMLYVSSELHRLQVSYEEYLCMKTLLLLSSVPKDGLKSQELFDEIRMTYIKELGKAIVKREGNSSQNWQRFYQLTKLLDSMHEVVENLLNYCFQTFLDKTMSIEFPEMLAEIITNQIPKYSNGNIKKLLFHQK

[3] = biological target: Glucocorticoid receptor (Homo sapiens) (UniProt P04150); test: GR-EFC Redistribution (AID 451; calls by dose curve; note: potency is the fitted concentration of half-maximal effect); details: CHO-K1 GR-EFC translocation, beta-gal luminescence, 2 h
Outline: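 Translocation of GR-ED fusion to nuclear EA restores b-gal, read by luminescence after 1 h room-temperature detection. Engineered CHO-K1 biosensor cells, 1,000/well, exposed 2 h at 37 C to titrations up to 46 uM final.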

[4] = biological target: Mitogen-activated protein kinase 10 (Mus musculus) (UniProt Q61831); test: JNK3 AlphaScreen Assay (AID 530; active = well fitted curve in either direction with a large enough effect, not every such curve was filed as active;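 note: kinase came from lysate of stimulated human HepG2 cells; signal reports phosphorylation of biotinylated GST-cJun 1-79 at Ser73 with 10 µM ATP; series mostly up to about 57 µM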)
Outline: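 qHTS titrations with 15 min compound pre-incubation before adding ATP (10 uM final). Read-out: AlphaScreen of Ser73-phosphorylated biotin-GST-cJun using HepG2 lysate JNK3 activated by IL-1β and TNFα.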

[5] = biological target: 3',5'-cyclic-AMP phosphodiesterase 4B (Homo sapiens) (UniProt Q07343); test: qHTS Assay for Inhibitors of PDE-IV (AID 607; active = well fitted activation curve with a large enough effect in the main read-out, with a control signal flat, not every such curve was filed as active)
Sequence of 3',5'-cyclic-AMP phosphodiesterase 4B (Homo sapiens) (Q07343 whole entry, looked up): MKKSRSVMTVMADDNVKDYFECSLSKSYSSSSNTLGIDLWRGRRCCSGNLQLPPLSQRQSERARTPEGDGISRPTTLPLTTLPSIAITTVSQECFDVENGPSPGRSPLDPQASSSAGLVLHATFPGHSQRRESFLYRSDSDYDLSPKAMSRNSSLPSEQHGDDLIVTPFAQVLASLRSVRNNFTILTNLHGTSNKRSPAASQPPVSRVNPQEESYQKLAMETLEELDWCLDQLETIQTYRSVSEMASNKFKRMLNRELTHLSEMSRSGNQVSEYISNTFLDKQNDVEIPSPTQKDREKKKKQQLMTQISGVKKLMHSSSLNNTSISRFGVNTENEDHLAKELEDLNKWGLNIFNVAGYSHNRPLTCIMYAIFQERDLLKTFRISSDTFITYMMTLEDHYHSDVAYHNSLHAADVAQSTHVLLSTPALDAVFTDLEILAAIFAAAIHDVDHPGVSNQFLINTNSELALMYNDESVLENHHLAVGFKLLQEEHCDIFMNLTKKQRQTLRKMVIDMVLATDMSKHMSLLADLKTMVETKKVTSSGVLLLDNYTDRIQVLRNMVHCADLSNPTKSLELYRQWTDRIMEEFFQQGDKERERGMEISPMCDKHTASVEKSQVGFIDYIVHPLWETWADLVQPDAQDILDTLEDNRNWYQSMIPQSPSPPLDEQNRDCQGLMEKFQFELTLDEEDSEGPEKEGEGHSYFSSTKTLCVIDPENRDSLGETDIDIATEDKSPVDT
Outline: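 ACTOne HEK293 cells carry a modified cAMP-gated CNG channel and express endogenous PDE4; plated 1000 cells/well, compounds up to 22.9 uM final. Membrane-potential dye fluorescence (ex 535/em 590) was read; parental cells received 10 uM forskolin + 100 uM RO 20-1724.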

[6] = biological target: Cytochrome P450 3A4 (Homo sapiens) (UniProt P08684); test: qHTS Assay for Activators of Cytochrome P450 3A4 (AID 885); note: nearly all actives have a fitted effect of over 65% in size; note: potency is the fitted concentration of half-maximal effect
Sequence of Cytochrome P450 3A4 (Homo sapiens) (P08684 whole entry, looked up): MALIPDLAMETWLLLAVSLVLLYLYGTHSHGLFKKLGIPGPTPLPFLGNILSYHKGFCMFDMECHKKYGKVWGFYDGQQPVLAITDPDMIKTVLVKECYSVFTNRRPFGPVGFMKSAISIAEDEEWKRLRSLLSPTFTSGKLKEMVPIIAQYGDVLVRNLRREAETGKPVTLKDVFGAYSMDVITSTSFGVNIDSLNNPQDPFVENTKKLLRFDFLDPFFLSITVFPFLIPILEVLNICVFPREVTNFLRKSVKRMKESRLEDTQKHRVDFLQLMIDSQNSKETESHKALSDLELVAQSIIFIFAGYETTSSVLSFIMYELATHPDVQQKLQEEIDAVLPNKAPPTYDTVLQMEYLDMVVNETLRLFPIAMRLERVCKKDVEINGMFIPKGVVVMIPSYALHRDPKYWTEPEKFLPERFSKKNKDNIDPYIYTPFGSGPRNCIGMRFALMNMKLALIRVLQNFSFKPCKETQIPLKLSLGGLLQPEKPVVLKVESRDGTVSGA
Outline: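 CYP3A4 activity: Luciferin-PPXE O-dealkylation, 25uM substrate, 200mM KPO4, RT throughout. Read-out is luciferase luminescence; higher values reflect activation.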

[7] = biological target: DNA dC->dU-editing enzyme APOBEC-3G (Homo sapiens) (UniProt Q9HC16); test: qHTS for inhibitors of Vif-A3G interactions: Validation (AID 588379)
Sequence of DNA dC->dU-editing enzyme APOBEC-3G (Homo sapiens) (Q9HC16 whole entry, looked up): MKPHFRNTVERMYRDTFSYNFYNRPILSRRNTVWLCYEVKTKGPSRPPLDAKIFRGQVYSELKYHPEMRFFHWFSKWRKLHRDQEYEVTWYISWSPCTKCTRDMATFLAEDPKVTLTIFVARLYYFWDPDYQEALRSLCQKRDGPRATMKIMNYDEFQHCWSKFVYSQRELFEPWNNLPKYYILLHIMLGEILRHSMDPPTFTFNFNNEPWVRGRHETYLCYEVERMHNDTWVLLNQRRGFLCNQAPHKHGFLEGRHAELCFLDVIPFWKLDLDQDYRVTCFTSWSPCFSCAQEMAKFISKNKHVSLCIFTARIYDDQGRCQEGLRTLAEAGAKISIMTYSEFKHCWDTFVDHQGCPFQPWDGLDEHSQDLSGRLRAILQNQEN
Outline: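 Yellow fluorescence (Ex 488, Em 500-530) of Vif-coexpressing HeLa A3G-eYFP cells, scanned by Acumen cytometer, reports blocked A3G degradation. Cells plated at 700/well overnight at 37 deg C before compound addition, then a further overnight compound incubation at 37 deg C.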

[8] = system: Zika virus NS2B-NS3 protease; test: Primary screen GU AMC qHTS for Zika virus inhibitors (AID 1347154); note: nearly all actives have a fitted effect of over 70% in size
Outline: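 Fluorogenic AMC-substrate cleavage by noncovalent NS2B-NS3 protease complex (25 nM, pH 8.0 Tris buffer with Tween 20) followed for 15 minutes at room temperature (~20% conversion). Percent inhibition from ex340/em450 signal change, fitted by 4-parameter Hill equation.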

[9] = Primary qHTS for small molecule stabilizers of the endoplasmic reticulum resident proteome: Secreted ER Calcium Modulated Protein (SERCaMP) assay (AID 1508630)
Outline: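 The SH-SY5Y reporter protocol was run at 3 concentrations up to 38.3 uM (primary) or 11 concentrations (follow-up): 16 h compound, 100 nM thapsigargin for 4 h, then extracellular luciferase luminescence.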

[10] = biological target: Ubiquitin carboxyl-terminal hydrolase 1 (Homo sapiens) (UniProt O94782); test: Inhibitors of USP1/UAF1: Pilot qHTS (AID 504865);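 note: rhodamine fluorescence freed from ubiquitin-rhodamine substrate followed over time; top concentration of the series differs between compounds; nearly all actives have a fitted effect of over 35% in size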
Sequence of Ubiquitin carboxyl-terminal hydrolase 1 (Homo sapiens) (O94782 whole entry, looked up): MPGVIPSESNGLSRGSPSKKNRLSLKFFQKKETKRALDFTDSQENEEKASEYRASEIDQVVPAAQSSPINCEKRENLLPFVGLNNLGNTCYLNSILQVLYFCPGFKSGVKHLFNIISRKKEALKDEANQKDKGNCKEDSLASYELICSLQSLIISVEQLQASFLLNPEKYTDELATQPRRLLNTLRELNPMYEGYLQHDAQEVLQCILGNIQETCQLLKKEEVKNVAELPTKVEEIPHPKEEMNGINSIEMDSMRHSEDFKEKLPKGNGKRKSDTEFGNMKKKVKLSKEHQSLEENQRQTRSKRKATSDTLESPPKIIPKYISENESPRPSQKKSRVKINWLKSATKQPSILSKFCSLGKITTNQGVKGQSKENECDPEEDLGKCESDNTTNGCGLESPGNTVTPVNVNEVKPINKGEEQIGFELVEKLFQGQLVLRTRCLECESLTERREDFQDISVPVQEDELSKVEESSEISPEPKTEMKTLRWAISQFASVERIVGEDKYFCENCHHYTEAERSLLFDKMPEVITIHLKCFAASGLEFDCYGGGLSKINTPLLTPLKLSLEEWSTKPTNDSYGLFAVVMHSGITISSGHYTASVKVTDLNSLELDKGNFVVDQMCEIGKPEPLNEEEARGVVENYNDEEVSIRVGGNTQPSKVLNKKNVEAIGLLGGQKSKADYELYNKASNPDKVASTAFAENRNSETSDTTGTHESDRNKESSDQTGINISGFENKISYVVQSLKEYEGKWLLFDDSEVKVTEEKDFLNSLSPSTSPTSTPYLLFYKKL
Outline: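 Kinetic fluorescence assay: 1nM USP1/UAF1, 15 min compound preincubation, then 150nM Ub-Rho; 480/540 nm.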

[11] = qHTS for Inhibitors of the vitamin D receptor (VDR): Hit Validation using a Texas Red Assay (AID 602201); details: VDR coregulator binding, Texas Red fluorescence polarization; agonist-bound VDR ligand-binding domain; note: potency is the fitted concentration of half-maximal effect
Outline: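 After a 2-hour room-temperature incubation, polarization of Texas-Red emission was read (Ex 595 nm/Em 615 nm). Final mix contained 7 nM Texas Red, 1.5 uM VDR-LBD and LG19078.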

[12] = biological target: Cytochrome P450 3A4 (Homo sapiens) (UniProt P08684); test: qHTS Assay for Inhibitors and Substrates of Cytochrome P450 3A4 (AID 884); note: series mostly up to about 57 µM; nearly all actives have a fitted effect of over 50% in size
Outline: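 Luminescent readout of luciferin produced by CYP3A4 (20 nM) dealkylation of Luciferin-PPXE, 25 uM (its KM). NADPH-driven reaction ran 60 min at RT after 10 min compound preincubation; data scaled to 57 uM ketoconazole as 100% inhibition.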

[13] = biological target: Guanine nucleotide-binding protein G(i) subunit alpha-1 (Homo sapiens) (UniProt P63096); test: qHTS Assay for Inhibitors of RGS12 GoLoco Motif Activity (Green Fluorophore) (AID 879);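 note: negative values mean loss of peptide binding seen as reduced polarization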
Sequence of Guanine nucleotide-binding protein G(i) subunit alpha-1 (Homo sapiens) (P63096 whole entry, looked up): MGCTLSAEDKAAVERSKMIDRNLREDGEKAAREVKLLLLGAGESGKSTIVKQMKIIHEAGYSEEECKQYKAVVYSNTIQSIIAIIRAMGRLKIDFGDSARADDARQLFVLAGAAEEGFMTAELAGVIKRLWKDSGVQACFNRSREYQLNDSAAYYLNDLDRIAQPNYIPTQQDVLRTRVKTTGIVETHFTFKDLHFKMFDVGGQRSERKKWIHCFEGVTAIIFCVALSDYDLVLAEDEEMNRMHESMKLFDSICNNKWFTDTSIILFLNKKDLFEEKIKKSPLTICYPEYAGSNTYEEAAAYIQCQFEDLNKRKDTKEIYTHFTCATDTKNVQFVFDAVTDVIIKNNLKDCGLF
Outline: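 A drop in FITC polarization marked displacement of the FITC-tagged RGS12 GoLoco peptide (10 nM) from Gαi1 (50 nM). Compounds were incubated 10 min at room temperature in Tris pH 7.5 buffer containing 150 mM NaCl, 0.1 mM GDP and 0.05% NP40; unlabeled peptide titration served as control.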

[14] = biological target: Muscarinic acetylcholine receptor M1 (Rattus norvegicus) (UniProt P08482); test: qHTS Assay for Antagonists of Acetylcholine Muscarinic M1 Receptor: Measurement of IP-One Response (AID 944); note: potency is the fitted concentration of half-maximal effect; nearly all actives have a fitted effect of over 75% in size
Outline: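 IP1 accumulation measured via TR-FRET between d2-IP1 and Eu-cryptate anti-IP1 antibody after carbachol (200 nM, EC80) stimulation for 30 min; rat M1-transfected CHO cells received compound 10 min before agonist.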

[15] = biological target: Pyruvate kinase (Leishmania mexicana) (UniProt Q27686); test: qHTS Validation Assay for Inhibitors of Leishmania Mexicana Pyruvate Kinase (AID 945)
Sequence of Pyruvate kinase (Leishmania mexicana) (Q27686 2-499 E452W): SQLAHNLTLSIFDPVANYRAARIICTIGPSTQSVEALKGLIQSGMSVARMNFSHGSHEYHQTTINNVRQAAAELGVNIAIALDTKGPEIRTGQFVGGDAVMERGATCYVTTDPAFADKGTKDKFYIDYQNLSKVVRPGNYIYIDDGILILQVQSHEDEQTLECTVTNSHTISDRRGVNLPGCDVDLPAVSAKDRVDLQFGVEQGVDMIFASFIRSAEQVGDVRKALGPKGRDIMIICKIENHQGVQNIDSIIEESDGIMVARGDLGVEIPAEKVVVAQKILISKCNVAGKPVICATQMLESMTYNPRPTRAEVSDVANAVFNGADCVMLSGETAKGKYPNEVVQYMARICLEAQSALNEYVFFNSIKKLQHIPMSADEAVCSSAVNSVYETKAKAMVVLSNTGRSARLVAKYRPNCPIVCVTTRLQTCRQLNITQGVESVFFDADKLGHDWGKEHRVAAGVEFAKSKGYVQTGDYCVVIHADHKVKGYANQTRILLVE
Outline: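 Luminescent ATP detection (PKLight) after a 1 h room-temperature reaction of 0.2 nM LmPYK E451W mutant with 0.5 mM PEP and 0.1 mM ADP at pH 7.2. Activity is normalized to DMSO-only control wells.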

[16] = biological target: Pyruvate kinase PKM (Homo sapiens) (UniProt P14618); test: qHTS Assay for Activators of Human Muscle Pyruvate Kinase (AID 954; active = well fitted curve in the direction sought with a large enough effect, not every such curve was filed as active)
Outline: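 A coupled luminescent readout tracked ATP made from ADP by purified PKM2. Final conditions included 0.1 nM enzyme, PEP and ADP at 0.5 and 0.1 mM, pH 7.2 imidazole buffer with BSA, and a one-hour room-temperature reaction.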

[17] = biological target: Alpha-galactosidase A (Homo sapiens) (UniProt P06280); test: Counterscreen for Glucocerebrosidase Inhibitors: qHTS Assay for Human alpha-Galactosidase at pH 4.5 (AID 992)
Sequence of Alpha-galactosidase A (Homo sapiens) (P06280 whole entry, looked up): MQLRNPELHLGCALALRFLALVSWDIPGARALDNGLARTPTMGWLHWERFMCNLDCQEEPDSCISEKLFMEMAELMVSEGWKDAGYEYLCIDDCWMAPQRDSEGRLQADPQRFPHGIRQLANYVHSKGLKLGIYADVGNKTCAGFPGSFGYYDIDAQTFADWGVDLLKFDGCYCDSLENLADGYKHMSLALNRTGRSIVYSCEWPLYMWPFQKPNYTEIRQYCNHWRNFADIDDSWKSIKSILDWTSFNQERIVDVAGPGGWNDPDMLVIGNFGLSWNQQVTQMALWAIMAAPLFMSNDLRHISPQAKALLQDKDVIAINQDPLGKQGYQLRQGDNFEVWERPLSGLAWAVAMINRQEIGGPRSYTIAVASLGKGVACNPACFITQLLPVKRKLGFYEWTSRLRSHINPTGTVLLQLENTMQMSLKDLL
Outline: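 Citrate buffer pH 4.5, Tween-20 0.005%. Enzyme 2 nM, substrate 80 uM, 20 min RT. Stop pH 10. Fluorescence Ex 365/Em 440. AC50 by Hill fit.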

[18] = biological target: alpha-glucosidase (Oryza sativa, rice) (UniProt Q653V4); test: Counterscreen for Glucocerebrosidase Inhibitors: qHTS Assay for Rice alpha-Glucosidase at pH 5.0 (AID 997)
Outline: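 Endpoint fluorogenic assay at pH 5.0: compounds (0.7 nM to 77 uM) titrated against 4 nM rice enzyme and 400 uM 4-MU-alpha-glucoside for 20 min at room temperature; NaOH/glycine stop, read ex 365/em 440 nm, Hill-fitted AC50.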

Measured: Potency

C[N+]1(C)CCc2cc3c(cc2[C@@H]1[C@@H]1C(=O)Oc2c1ccc1c2OCO1)OCO3
inactive and 1.26 µM (active): [1]
inactive: [2] > 46 µM | [3] > 46 µM | [4] | [5] | [6] | [7] | [8] | [9]

COc1ccc2[nH]c(C(=O)c3ccccc3)cc2c1
inactive: [2] > 46 µM | [3] > 46 µM | [7] | [8] | [9]
active: [1] 0.1 µM

CC(C)(C)Cn1nc(-c2ccc(Cl)cc2)c2c(N)ncnc21
inactive: [2] > 46 µM | [3] > 46 µM | [10] | [7] | [8] | [9]
active: [1] 0.158 µM

COc1ccc(CCCO[C@@H](Cn2ccnc2)c2ccc(OC)cc2)cc1
active: [1] 0.0158 µM
inactive: [2] > 46 µM | [3] > 46 µM | [4] | [8] | [9]

O=C1c2ccccc2CC[C@H]1CNCCc1ccc(O)cc1
inactive: [2] > 46 µM | [3] > 46 µM | [5] | [6] | [7] | [8] | [9]
active: [1] 20 µM | [11] 25.1 µM

COc1ccccc1N1CCN(C[C@@H](C(=O)NC(C)(C)C)c2ccccc2)CC1
inactive: [2] > 46 µM | [3] > 46 µM | [10] | [7] | [8] | [9]
active: [1] 0.631 µM

CC[C@]1(O)C[C@@H]2CN(CCc3c([nH]c4ccccc34)[C@](C(=O)OC)(c3cc4c(cc3OC)N(C=O)[C@H]3[C@@](O)(C(=O)OC)[C@H](C(=O)OC)[C@@]5(CC)C=CCN6CC[C@]43[C@H]65)C2)C1
inactive: [1] | [2] > 46 µM | [3] > 46 µM | [6] | [10] | [7] | [8] | [9]

CCCN(C/C=C\I)[C@@H]1CCc2cccc(O)c2C1
active: [1] 2.51 µM | [6] 25.1 µM
inactive: [2] > 46 µM | [3] > 46 µM | [4] | [12] | [7] | [8] | [9]

C#C[C@]1(O)CC[C@H]2[C@H]3CCC4=Cc5oncc5C[C@]4(C)[C@@H]3CC[C@]21C
inactive: [2] > 46 µM | [3] > 46 µM | [13] | [6] | [15] | [16] | [17] | [18] | [10] | [7] | [8] | [9]
active: [1] 12.6 µM | [14] 7.94 µM

CC[C@]1(O)C[C@@H]2CN(CCc3c([nH]c4ccccc34)[C@](C(=O)OC)(c3cc4c(cc3OC)N(C)[C@H]3[C@](O)(C(=O)OC)[C@@H](C(=O)OC)[C@@]5(CC)C=CCN6CC[C@@]43[C@@H]65)C2)C1
inactive: [1] | [2] > 46 µM | [3] > 46 µM | [4] | [6] | [10] | [7] | [8] | [9]
